The text below walks through data of ChEMBL document CHEMBL3988442, “University of Dundee, Small-Polar-MMV Screening Library” (2021).

One test relates to Trypanosoma cruzi. Nature of the test: Trypanosoma cruzi phosphomannomutase and mannose-1-phosphate guanylyltransferase assay. Set-up: scale not given: direction of the effect not stated beside the values. The settings on record: 10 µM. The class given is functional.
Regarding `O=C(NC1CCC1)[C@@H]1C[C@@H]2CCN(Cc3cccs3)C[C@@H]2O1`, the Percent Effect is -0.197%.
The same measure, in the same setting: as for `CN(C)CC1(O)CCN(S(=O)(=O)c2ccc(F)cc2)C1` (stereo not drawn), the figure is 3.36%.
Regarding `Cc1ncsc1-c1nnc(C2CCN(Cc3ccc(F)cc3)CC2)o1`, the Percent Effect is 1.19%.
On the same count and under the same terms, as for `Cc1ncc(CN(C)CC2CCCN2c2cccnn2)s1` (stereo not drawn), the figure is 3.79%; as for `CN(C)CCn1c(=O)oc2ccc(NC(=O)CC(C)(C)C)cc21`, 4.38%.
On the same count and under the same terms, as for `O=C(NCC(O)c1ccccc1Cl)c1cccc(-n2cnnn2)c1` (stereo not drawn), the figure is 1.18%; as for `COCC(NC(=O)c1cnn(C)c1)c1cccc(C(F)(F)F)c1` (stereo not drawn), -4.11%.
In the case of `CC(C)c1nc(C2CCCN2Cc2ccno2)no1` (stereo not drawn), the Percent Effect was -2.81%.
Same read-out and setting: as for `CN1CCN(Cc2cscn2)CC(C(=O)N(C)C)C1` (stereo not drawn), the figure is 5.91%; as for `N#Cc1ccc(CN2CCN(C(=O)C3CCC3)[C@@H]3CS(=O)(=O)C[C@@H]32)cc1`, -5.61%; as for `O=C(NC1CC1)[C@@H]1CCO[C@@H]2CCN(Cc3ccsc3)C[C@H]21`, -5.38%.
The same measure, in the same setting: as for `COC1CCN(C(=O)c2c(Cl)c3ccccc3n2C)CC1`, the figure is 3.41%; as for `OC(CN1CCOCC1)c1ccc(OC(F)(F)F)cc1` (stereo not drawn), 0.283%.
Still for that read-out and setting: as for `CCOCCN1CCN(Cc2nc(C3CC3)no2)CC1CC` (stereo not drawn), the figure is 10.4%; as for `CCOC(CC)C(=O)NCCC(=O)N1CCN(c2ncccn2)CC1` (stereo not drawn), 5.94%; as for `CN(Cc1ccsc1)C(=O)c1cc2c([nH]c1=O)CCCC2=O`, -2.32%.
On to `CC(C)CCN1CN=C(NS(=O)(=O)c2ccc(F)cc2)NC1`, for which the Percent Effect is -1.38%.
Still for that read-out and setting: as for `COCCN1C[C@@H]2CCCO[C@@H]2[C@H](N(C)Cc2ccco2)C1`, the figure is 2.56%; as for `CN(Cc1cnn(C)c1)C(=O)NC1CCN(c2ncccn2)CC1`, -10.7%.
For the molecule `Cc1nc(C2CCCN2CC(=O)N2CCCc3ccccc32)no1` (stereo not drawn), the Percent Effect was 6.77%.

A further test addresses T1, Arginase-2, mitochondrial (Homo sapiens) (UniProt P78540).
T1 sequence (whole entry): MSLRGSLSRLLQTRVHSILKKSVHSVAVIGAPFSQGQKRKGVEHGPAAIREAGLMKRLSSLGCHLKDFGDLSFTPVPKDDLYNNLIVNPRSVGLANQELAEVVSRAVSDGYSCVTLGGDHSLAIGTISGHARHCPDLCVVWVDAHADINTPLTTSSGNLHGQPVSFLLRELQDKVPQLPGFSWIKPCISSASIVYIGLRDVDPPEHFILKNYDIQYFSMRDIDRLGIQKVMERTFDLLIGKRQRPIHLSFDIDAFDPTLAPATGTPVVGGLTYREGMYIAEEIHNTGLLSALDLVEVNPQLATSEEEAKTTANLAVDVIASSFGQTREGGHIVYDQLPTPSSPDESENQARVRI
Nature of the test: in vitro enzyme assay to detect the production of urea directly proportional to the activity of Arginase II. The class given is functional. Particulars: 33.3 µM. Set-up: scale not given: in the data most compounds retested in dose-response had high values.
With `O=C(NCC1CC1)[C@@H]1CCO[C@@H]2CCN(Cc3ccco3)C[C@H]21`, the Percent Effect was -55.7%.
Still for that read-out and setting: as for `CC(C)Nc1ncnc2c1CCN(C(=O)c1ccncc1F)CC2`, the figure is -2.87%.
Still for that read-out and setting: as for `Cc1nc[nH]c1CN1C[C@@H]2CC[C@H](C1)N(C(=O)CCNS(C)(=O)=O)C2`, the figure is 17.7%.
Still for that read-out and setting: as for `O=C(N[C@@H]1CN(c2ncccn2)C[C@@H]2CCCO[C@@H]21)c1cnccn1`, the figure is -48.6%; as for `CNc1cncc(C2CCCN2Cc2ccccn2)n1` (stereo not drawn), 1.62%; as for `Fc1ccc2[nH]c(C3CCCN3CCc3ccccn3)nc2c1` (stereo not drawn), -1.2%.
Consider `CS(=O)(=O)NCc1cn2c(n1)CN(C(=O)c1ccc[nH]1)CC2`, for which the Percent Effect turned out to be 0.233%.
The same measure, in the same setting: as for `O=C(CCNS(=O)(=O)c1ccccc1)NCc1ccoc1`, the figure is -0.521%.
Still for that read-out and setting: as for `O=C(NCc1ccc(-n2cncn2)nc1)c1ccoc1`, the figure is -10.4%; as for `Cn1ccnc1CN1CCC2(CC(=O)N(c3cccc(F)c3)C2)C1` (stereo not drawn), 7.1%; as for `CC(C)c1nc2n(n1)CC(NCc1nc(-c3cccnc3)no1)CC2` (stereo not drawn), -2.74%.
On to `O=C(NCc1nnc2n1CCCC2)N1CCc2ccccc2C1`, for which the Percent Effect came to 4.09%.
The same measure, in the same setting: as for `Cc1oc(C)c(C(=O)N2CCCN(Cc3cscn3)CC2)c1C`, the figure is -2.32%; as for `COc1c(CNC2CCN(C(=O)C3CC3)CC2)c(C(C)C)nn1C`, 1.44%; as for `CN(C)C(=O)c1ccc(CNC(=O)NCCN(C)C2CCCC2)cc1`, -2.81%.
The same measure, in the same setting: as for `CC(C(=O)N1CCCN(Cc2ccc(C#N)cc2)CC1)n1ccnc1` (stereo not drawn), the figure is 1.15%.
For the molecule `CCOc1ccccc1C(CC(=O)Nc1ccc(C)cn1)NC(C)=O` (stereo not drawn), the Percent Effect was determined as 1.15%.
Still for that read-out and setting: as for `CC(C)COC(C)C(=O)NCc1ccc(OC(C)C)nc1` (stereo not drawn), the figure is 1.9%; as for `O=C(CNCCn1cccn1)NCC1(c2ccccc2)CC1`, 1.47%; as for `O=C(NC1CCC1)[C@@H]1C[C@@H]2CCN(Cc3cccs3)C[C@@H]2O1`, 2.56%.
The same measure, in the same setting: as for `CN(C)CC1(O)CCN(S(=O)(=O)c2ccc(F)cc2)C1` (stereo not drawn), the figure is -3.94%; as for `Cc1ncsc1-c1nnc(C2CCN(Cc3ccc(F)cc3)CC2)o1`, -0.696%; as for `Cc1ncc(CN(C)CC2CCCN2c2cccnn2)s1` (stereo not drawn), -0.645%.
Same read-out and setting: as for `CN(C)CCn1c(=O)oc2ccc(NC(=O)CC(C)(C)C)cc21`, the figure is 14.1%.
On to `O=C(NCC(O)c1ccccc1Cl)c1cccc(-n2cnnn2)c1` (stereo not drawn), for which the Percent Effect is 1.36%.
On the same count and under the same terms, as for `COCC(NC(=O)c1cnn(C)c1)c1cccc(C(F)(F)F)c1` (stereo not drawn), the figure is 0.455%; as for `CC(C)c1nc(C2CCCN2Cc2ccno2)no1` (stereo not drawn), 2.13%; as for `CN1CCN(Cc2cscn2)CC(C(=O)N(C)C)C1` (stereo not drawn), -3.03%.
Still for that read-out and setting: as for `N#Cc1ccc(CN2CCN(C(=O)C3CCC3)[C@@H]3CS(=O)(=O)C[C@@H]32)cc1`, the figure is -20.7%; as for `O=C(NC1CC1)[C@@H]1CCO[C@@H]2CCN(Cc3ccsc3)C[C@H]21`, 3.5%.
Still for that read-out and setting: as for `COC1CCN(C(=O)c2c(Cl)c3ccccc3n2C)CC1`, the figure is 5.21%.
For `OC(CN1CCOCC1)c1ccc(OC(F)(F)F)cc1` (stereo not drawn), the Percent Effect worked out at 0.401%.
The same measure, in the same setting: as for `CCOCCN1CCN(Cc2nc(C3CC3)no2)CC1CC` (stereo not drawn), the figure is 0.909%.
